The record followed here is PubChem BioAssay AID602440 (Sanford-Burnham Center for Chemical Genomics, 2012).

Molecules are shown by their SMILES. Hit rate of the full screen: of about 360,000 compounds, about 2,300 (0.64%) were called active. Rule as the data show it: active = inhibition mostly above about 40% (no sharp cut-off); inactive = mostly below about 27%. The sample as a whole holds a higher share of actives than the screen did.

Sequence of Sentrin-specific protease 8 (Homo sapiens) (Q96LD8 whole entry, looked up): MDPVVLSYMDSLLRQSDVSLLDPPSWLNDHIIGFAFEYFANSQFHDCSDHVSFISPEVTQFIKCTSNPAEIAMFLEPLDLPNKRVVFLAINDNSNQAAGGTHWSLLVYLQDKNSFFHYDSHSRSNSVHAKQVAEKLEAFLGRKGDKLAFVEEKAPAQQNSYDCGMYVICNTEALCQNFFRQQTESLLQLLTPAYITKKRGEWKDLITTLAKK

The experiment has as its target Sentrin-specific protease 8 (Homo sapiens) (UniProt Q96LD8). Put plainly: human SENP8 protease inhibitors, primary screen, biochemical, fluorescence, Nedd8 protein substrate, uHTS (AID 602440). The settings on record: recombinant SENP8, Nedd8 substrate fluorescence; at 20 µM; active compounds read high.
Usually inhibition stands for the relative decrease from the control value, in per cent. `NC(=O)COC(=O)c1cc(S(=O)(=O)N2CCN(c3ccccc3)CC2)ccc1Cl`: the inhibition is 14.7% (inactive).

With `Clc1ccc(C2[C@H]3CN(CC4CCCCC4)[C@H](c4ccccc4)C34CC2(c2cccnc2)C4)cn1` (some centres undefined), the inhibition is 7.6% (inactive).

For the compound `COCCNc1nc(-n2nc(C)cc2C)nc2sc3c(c12)CCCC3`, the inhibition is -415% (inactive).

For the compound `NCCCCC(C(=O)O)N(C(=O)OCc1ccccc1)C(=O)OCc1ccccc1` (centres undefined), the inhibition is 15.2% (inactive).

As to `CC(=O)Nc1ccc(NC(=O)COc2ccc(S(=O)(=O)NC(C)c3ccccc3)cc2)cc1` (centres undefined), the inhibition was 8.8% (inactive).

Regarding `CCOC(=O)/C(=N\Nc1ccccc1[N+](=O)[O-])c1csc(Nc2ccccc2)n1`, the inhibition is 52.3% (active).

Turning to `Cc1ccc(S(=O)(=O)n2oc(=O)c(C3CCCCC3)c2N)cc1`, the inhibition was 7.6% (inactive).

In the case of `Cc1nc2ccccc2n1CC(O)c1ccccc1` (centres undefined), the inhibition is 0.7% (inactive).

As to `Cc1ccc(C(=O)N/C(=C/c2ccc(-c3cccc([N+](=O)[O-])c3)o2)C(=O)NCCCN(C)C)cc1`, the inhibition is 51.7% (active).

With `CC1=NOC(=O)/C1=C\c1ccccc1`, the inhibition is 42.9% (active).

Turning to `COc1ccc(Cc2nnc(SCC(=O)c3cccc([N+](=O)[O-])c3)n2C)cc1`, the inhibition was 10.4% (inactive).

Turning to `O=[N+]([O-])c1ccc(N2CCN(S(=O)(=O)c3ccc4ccccc4c3)CC2)cc1NCc1ccco1`, the inhibition was 28.5% (inactive).

With `COc1ccc(OC)c(NC(=O)c2cccc(S(=O)(=O)N3CCN(C(C)=O)CC3)c2)c1`, the inhibition is 13.3% (inactive).

As to `COc1ccc(N2CCC(CNC(=S)Nc3c(C)cccc3C)C2)cc1` (centres undefined), the inhibition is 9.9% (inactive).

With `Cc1cc(-c2ccccc2)nc(N2CCC(C(=O)NC34CC5CC(CC(C5)C3)C4)CC2)n1`, the inhibition was -325% (inactive).

With `N#Cc1cccc(NC(=O)CN2CCCCCC2)c1`, the inhibition was 7.3% (inactive).

As for `CCOc1ccc(C(c2c(C)[nH][nH]c2=O)c2c(C)[nH][nH]c2=O)cc1OCC`, the inhibition was 53.9% (active).

On to `CCOC(=O)C1CCCN(C(=O)c2ccc(N(C)C)cc2)CC1` (centres undefined), for which the inhibition is 18.8% (inactive).

On to `CN(C)c1ccc(/C=C/C(=O)c2ccc(O)cc2)cc1[N+](=O)[O-]`, for which the inhibition is 47.5% (active).

With `COC(=O)[C@]12CCCCC=C1N(Cc1ccc3c(c1)OCO3)C(=O)[C@H](CC(=O)NCc1cccs1)C2`, the inhibition was 19.5% (inactive).

On to `CCN(CC)S(=O)(=O)c1ccc(N2CCOCC2)c(NC(=O)C2CSC3(C)CCC(=O)N23)c1` (centres undefined), for which the inhibition is -11.2% (inactive).

As for `O=[N+]([O-])c1c(NCCO)cc(Sc2nc3ccccc3s2)c2nonc12`, the inhibition is 75.9% (active).

On to `O=c1[nH]c2ccccc2s1`, for which the inhibition was 44.5% (active).

As to `CCOC(=O)C(CC)Sc1ncnc2c1nnn2-c1ccc(F)cc1` (centres undefined), the inhibition was 40.3% (active).

As for `Cc1cc(NS(=O)(=O)c2ccccc2)no1`, the inhibition was 11.5% (inactive).

Take `CCOC(=O)C1CCCN(C(=O)c2ccc(C)c(S(=O)(=O)N3CCCCC3)c2)C1` (centres undefined): the inhibition was 4.6% (inactive).

Regarding `COc1cc(NC(=O)c2cc([N+](=O)[O-])ccc2Br)ccc1NC(=O)c1ccco1`, the inhibition was 32.3% (inactive).

Take `CCOC(=O)CNC(=O)CN1C(=O)CCSc2ccccc21`: the inhibition is 16.5% (inactive).

As to `Cn1cccc1C(=O)N1CCc2ccccc2C1`, the inhibition is -0.8% (inactive).

For `CN(C)c1ccc(/C=C2\NC(=S)N(Cc3ccccc3)C2=O)cc1`, the inhibition is 46.7% (active).

Take `COC(=O)CCCC1=CC2=CC(=O)C(C)(OC(=O)c3cccs3)C(=O)C2=CN1CC(C)C` (centres undefined): the inhibition is 40.8% (active).

As to `O=C(CSc1ccc([N+](=O)[O-])cn1)Nc1ccc(N2CCOCC2)cc1`, the inhibition was 37.7% (inactive).

`CCc1cc2c(SCC(=O)Nc3ncc(Cl)c(C)c3Cl)ncnc2s1`: the inhibition is -2.9% (inactive).

As to `CC(C)CN1CCC1(C)C(=O)Nc1ccc(OC(F)F)cc1` (centres undefined), the inhibition was 5.2% (inactive).

On to `CCN1CCC2(CC1)N=C(c1ccc(F)cc1)C(=S)N2C(=O)c1ccc(C)cc1`, for which the inhibition was 48.7% (active).

`O=C(CN1CCN(c2cccc(Cl)c2)CC1)Nc1ccc(S(=O)(=O)N2CCOCC2)cc1`: the inhibition is 15% (inactive).

As for `COc1ccc(C(=O)Oc2ccc(-c3nnco3)cc2)cc1S(=O)(=O)N1CCOCC1`, the inhibition was 20.2% (inactive).

Consider `O=C1OCCN1C(=O)[C@H]1[C@H](c2ccc(Cl)cc2)C(c2cccc(Cl)c2)=NN1c1ccc(Br)cc1`, for which the inhibition was -366% (inactive).

Regarding `COC(=O)c1ccc(C2C3=C(Nc4nnnn42)c2ccccc2OC3)cc1` (centres undefined), the inhibition is -273% (inactive).

Turning to `CS(=O)(=O)N1CCN(c2ccc(C(=O)NC3C4CC5CC(C4)CC3C5)cc2[N+](=O)[O-])CC1` (centres undefined), the inhibition is 13.8% (inactive).

`CC1CCCC(N2CCN(C(=O)c3ccc(F)cc3)CC2)C1` (centres undefined): the inhibition is 7.2% (inactive).

On to `O=C(Cc1ccccc1)NC(=S)Nc1ccc(N2CCCCC2)cc1`, for which the inhibition is 42.1% (active).

In the case of `CN1CCN(CC(=O)C23CC4CC(CC(C4)C2)C3)CC1`, the inhibition is 8% (inactive).

For `Cc1ccc(N2C(=O)CN=C2Nc2nc(C)cc(C)n2)cc1`, the inhibition is 31.7% (inactive).

Take `CCn1cc(C(=O)NCC(=O)NC(C)(C)CO)c(=O)c2cc3c(cc21)OCO3`: the inhibition is -75.3% (inactive).

Regarding `O=C(CN(C(=O)CNC(=O)c1cccs1)c1cccc(F)c1)NC1CCCCC1`, the inhibition is 11.2% (inactive).

For `COC(=O)Cn1c2ccc(C)cc2c2nc(C)sc21`, the inhibition was 65.4% (active).

In the case of `Cc1cc([N+](=O)[O-])c(N2CCC[C@@H]2C(=O)O)c([N+](=O)[O-])c1`, the inhibition was 2.1% (inactive).

On to `O=S1(=O)CCN2C(=N1)SC1=C2CCN(Cc2ccccc2)C1`, for which the inhibition is 21.1% (inactive).

Regarding `CCOc1ccc(C(C)NC(=O)CN2C(=O)NC3(CCCCC3)C2=O)cc1OCC` (centres undefined), the inhibition is 4.1% (inactive).

As for `COc1ccc(N(CC(=O)NCCSCc2cccc(Cl)c2)S(C)(=O)=O)cc1`, the inhibition was 16.9% (inactive).

As for `COc1cc(C(=S)N2CCOCC2)cc(OC)c1OC(=O)c1cc([N+](=O)[O-])c(C)c([N+](=O)[O-])c1`, the inhibition was 27.5% (inactive).

Take `O=C(NCc1ccccc1)C(=O)NCC1OCCN1S(=O)(=O)c1ccc(Br)cc1` (centres undefined): the inhibition was 0.6% (inactive).

As to `O=C(CCNC(=O)c1ccc(Br)cc1)NCC(c1ccco1)N1CCCCC1` (centres undefined), the inhibition is 10.5% (inactive).

For the compound `NC(=O)C1CCN(CC(O)CSc2ccc(F)cc2)CC1` (centres undefined), the inhibition is 17% (inactive).

Consider `OC1CSc2nc3ccccc3n2C1` (centres undefined), for which the inhibition was 9.1% (inactive).

`O=C(CN1CCN(c2ccc(O)cc2)CC1)Nc1ccc(-c2ccccc2)cc1`: the inhibition is 23.2% (inactive).

As for `CN(C)c1nc(NN)nc(Nc2ccc(F)cc2)n1`, the inhibition is 12.3% (inactive).

Consider `O=C(NCCC1CCCCN1S(=O)(=O)c1ccccc1)C(=O)NCC1CCCO1` (centres undefined), for which the inhibition was 7.7% (inactive).

Take `N#Cc1cccc(NC(=O)c2cc(C3CCCCN3C(=O)CCc3ccccc3)on2)c1` (centres undefined): the inhibition was 8.1% (inactive).

For `CCN(CC)CCN(C)C(c1ccnc2ccccc12)c1nnnn1-c1ccc2c(c1)OCCO2` (centres undefined), the inhibition was 7.5% (inactive).

Regarding `CCOC(=O)C(C)n1cnc2c(nnn2-c2ccc(F)cc2)c1=O` (centres undefined), the inhibition is 6.3% (inactive).

With `CCCc1nc(SCC(=O)Nc2ccccc2OC)c2c(=O)n(C)c(=O)n(C)c2n1`, the inhibition was 10.5% (inactive).

With `COC(=O)C(C)n1cnc2c(nnn2-c2ccc(F)cc2)c1=O` (centres undefined), the inhibition was 4.4% (inactive).

`COc1ccc2c(Cl)c(-c3nnco3)sc2c1`: the inhibition was -37.1% (inactive).

In the case of `CC1CCN(c2ccc([N+](=O)[O-])c(SCCO)c2)CC1`, the inhibition was 40.3% (active).

Consider `CN1CCn2cnc(C(=O)NCC(=O)OC(C)(C)C)c2C1=O`, for which the inhibition was 14.9% (inactive).

Turning to `CCOC(=O)c1ccc(COC(=O)CCc2nc(-c3ccccc3)c(-c3ccccc3)o2)cc1`, the inhibition was -13.2% (inactive).

As for `CC1(C)Cc2cccc(OCC(=O)Nc3nccs3)c2O1`, the inhibition was 42.4% (active).

Take `CCC(C)[C@H](NC(=O)N1c2ccccc2NC(=O)[C@@H]1C(C)C)C(=O)N[C@@H](Cc1ccccc1)C(=O)O` (some centres undefined): the inhibition was 53.4% (active).

Consider `O=C(Cn1ccc(=O)[nH]c1=O)Nc1ccc(C(=O)O)c(O)c1`, for which the inhibition was 7.9% (inactive).

As for `N#Cc1c(N)nc2c3c(sc(=N)c2c1N)NC(=O)CC3c1ccccc1Cl` (centres undefined), the inhibition was -174% (inactive).

On to `CC(C)C[C@@H](CO)N1CCN(Cc2ccc(O)cc2)CCC1=O`, for which the inhibition was -5% (inactive).

`CN=C(Nc1cccc(S(=O)(=O)N2CCOCC2)c1)c1ccccc1`: the inhibition was 9.5% (inactive).

For the compound `CCOc1cc(/C=N/NC(=O)c2ccncc2)cc(Br)c1O`, the inhibition was 19.2% (inactive).

Turning to `Cn1c(C(=O)O)ccc1S(=O)(=O)N(Cc1ccccc1)Cc1ccccc1`, the inhibition was -7% (inactive).

Consider `C=CCn1c(SCC(=O)c2ccc(Br)cc2)nnc1C(C)NC(=O)Cc1ccc(OC)cc1` (centres undefined), for which the inhibition was 1.1% (inactive).

Consider `CCCCn1c(N)c(N(CC(C)C)C(=O)c2ccc(Br)o2)c(=O)[nH]c1=O`, for which the inhibition was -3.8% (inactive).

Turning to `C/C(=N\NC(=O)c1ccc(C)cc1)C1C(=O)c2ccccc2C1=O`, the inhibition was 38.5% (inactive).

Turning to `CCn1cc(C(=O)N2CC(C)CC(C)C2)c(=O)c2cc(S(=O)(=O)N3CCCC3)ccc21` (centres undefined), the inhibition is 11.3% (inactive).

As for `COC(=O)Cn1c(=NC(=O)c2cc(OC)c(OC)c(OC)c2)sc2cc(OC)ccc21`, the inhibition is -398% (inactive).

For `CCCCNCCS(=O)(=O)NCc1ccccc1`, the inhibition is 61.4% (active).

On to `Cc1cc(C)cc(NC(=O)CCN2C(=O)c3ccccc3C2=O)c1`, for which the inhibition is 8.2% (inactive).

For `O=C1Nc2c(Br)cc(Br)cc2C1(O)N1CCOCC1` (centres undefined), the inhibition was 60.2% (active).

For `Cc1nc2nc(SCC(=O)c3ccccc3)[nH]c2cc1Br`, the inhibition was 13.3% (inactive).

As for `C#CCOc1ccccc1/C=C1/C(=O)ON=C1C`, the inhibition is 13.5% (inactive).

Turning to `COc1ccc(CN2CN(C(C)C)CSC2=S)cc1`, the inhibition is 6.1% (inactive).

As for `CCN(CC)CCCNC(=O)CCn1nc(-c2ccc(Cl)cc2)ccc1=O`, the inhibition was 13.2% (inactive).

Turning to `CC(=O)Nc1ccc(OCCC[n+]2cccc(C(=O)[O-])c2)cc1`, the inhibition was 7.7% (inactive).
